HttQ103 aggreg: qHTS Multiplex Assay to Identify Dual Action Probes in a Cell Model of Huntington: Aggregate Formation (GFP) | PC12 HttQ103-GFP aggregates, Acumen cytometry, 40 h | Potency, µM (top dose mostly 46.1 µM), without a hit: at the top dose activity change, negative = inhibition, most hits filed as inhibitors | hit rate 1.1% among 220,000; further: potency means the concentration at half of the fitted maximal effect; on the % scale 0 is the no-effect control and ±100 the full control effect; nearly all actives have a fitted effect of over 60% in size
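PC12/HTTQ103-GFP, ecdysone-inducible; teb 100 nM; cpd qHTS titration; GFP aggregates read on laser cytometer, Ex 488/Em 500-530 nm.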
HTT ATP protect: qHTS Multiplex Assay to Identify Dual Action Probes in a Cell Model of Huntington: Cytoprotection (ATP); hit rate 0.14% among 230,000; PC12 HTT-Q103 induced, cytoprotection, ATP luminescence, 40 h; Potency, µM (top dose mostly 56.4 µM), for the others: cytoprotection (ATP increase), hits mostly activators; further: potency means the concentration at half of the fitted maximal effect; % of control where 0% means no effect; nearly all actives have a fitted effect of over 45% in size
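ATP quantification (ATPlite) reports survival of PC12 cells in which tebufenozide, 100 nM final, switches on Htt exon 1 with 103 glutamines linked to GFP; compounds are titrated.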
JMJD2E inh: qHTS Assay for Inhibitors of Human Jumonji Domain Containing 2E (JMJD2E); Lysine-specific demethylase 4E (Homo sapiens), B2RXH2; JMJD2E catalytic domain, FDH-coupled NADH fluorescence (FDH is formaldehyde dehydrogenase); Potency, µM (highest dose often 57.1 µM), for the others: top-dose activity change, negative = inhibition, usual class: inhibitors; hit rate 1.6% among 230,000; AID 2147, 2009; active means well fitted inhibition curve with a large enough effect, not every such curve was filed as active; inconclusive means small, poorly fitted or top-dose-only effect, or another doubt; inactive means no such curve, though single readings can be large or run the other way;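 further: potency means the concentration at half of the fitted maximal effect; 0% = wells with enzyme and -100% = buffer wells without enzyme; nearly all actives have a fitted effect of over 50% in size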
Target sequence (B2RXH2 1-337 limits assumed): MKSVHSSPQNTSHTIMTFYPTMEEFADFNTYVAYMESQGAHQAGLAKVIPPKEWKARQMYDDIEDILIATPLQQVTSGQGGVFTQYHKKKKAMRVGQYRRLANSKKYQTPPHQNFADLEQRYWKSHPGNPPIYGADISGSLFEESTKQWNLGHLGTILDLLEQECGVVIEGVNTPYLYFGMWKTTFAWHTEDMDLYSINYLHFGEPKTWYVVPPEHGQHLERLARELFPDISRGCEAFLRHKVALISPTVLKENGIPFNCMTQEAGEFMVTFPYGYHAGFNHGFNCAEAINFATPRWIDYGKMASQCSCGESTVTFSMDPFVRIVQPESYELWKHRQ
GoLoco inh red: qHTS Assay for Inhibitors of RGS12 GoLoco Motif Activity (Red Fluorophore). hit rate 0.44% among 230,000. Potency, µM (titrated, usually from 61.6 µM), without a hit: at the highest dose activity, negative = inhibition, most hits filed as inhibitors. Gai1:RGS12 GoLoco peptide FP, rhodamine, 10 min; active means well fitted inhibition curve with a large enough effect, not every such curve was filed as active; inactive means no such curve, though single readings can be large or run the other way; further: potency means the concentration at half of the fitted maximal effect; on the % scale 0 is the no-effect control and ±100 the full control effect; nearly all actives have a fitted effect of over 30% in size
Target sequence (P63096 whole entry, looked up): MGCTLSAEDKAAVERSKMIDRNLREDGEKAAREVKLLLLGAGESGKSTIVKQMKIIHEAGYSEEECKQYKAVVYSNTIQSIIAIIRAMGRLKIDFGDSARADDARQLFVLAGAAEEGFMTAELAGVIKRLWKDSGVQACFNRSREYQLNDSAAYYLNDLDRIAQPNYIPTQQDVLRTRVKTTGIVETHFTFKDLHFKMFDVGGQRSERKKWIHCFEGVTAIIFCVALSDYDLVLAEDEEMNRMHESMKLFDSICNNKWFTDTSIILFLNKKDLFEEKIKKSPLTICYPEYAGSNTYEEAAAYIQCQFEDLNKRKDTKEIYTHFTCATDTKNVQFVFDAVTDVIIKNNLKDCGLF
VDR inh: Inhibitors of the vitamin D receptor (VDR): qHTS | AID 504847, 2011 | VDR-SRC2-3 peptide fluorescence polarization, 2 h | Potency, µM, inactives show max response, negative = inhibition, hits mostly inhibitors | Vitamin D3 receptor (Homo sapiens), P11473 | hit rate 0.93% among 400,000; further: potency means the concentration at half of the fitted maximal effect; on the % scale 0 is the no-effect control and ±100 the full control effect
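Compounds are added to VDR with labelled SRC2-3 coactivator peptide and held 2 h at room temperature. Inhibition of the VDR–peptide interaction is then read as a change in fluorescence polarization.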
FBPA coupling cs: qHTS Assay for Inhibitors of Fructose-1,6-bisphosphate Aldolase from Giardia Lamblia: Coupling assay counterscreen | coupling enzyme system counterscreen, AmpLite Red fluorescence | activity change, negative = inhibition, % at 58.2 µM, hits read low | hit rate 0.67% among 290,000 | AID 2472, 2010; in the data active means activity change below about -30%; further: on the % scale 0 is the no-effect control and ±100 the full control effect
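Activity here indicates interference with the coupling reaction, not aldolase inhibition. Compounds at 57.5 uM final met coupling enzymes for 10 min at RT; substrate and AmpLite Red detection followed, with a 525/598 nm fluorescence read after 20 min.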
* marks the source's active call; other numbers are inactive results; u = inconclusive; x = not tested or not shown; ! = repeats disagree; [ ] = dose if it differs, or a comment. A selection: hits, their analogues and other compounds. The true share with any hit is near 2.3%. Unless noted, the call rests on the fitted dose curve; in most records, active means well fitted curve in the direction sought with a large enough effect; inconclusive means small, poorly fitted or top-dose-only effect, or another doubt; inactive means no such curve, though single readings can be large; an effect the other way counts as inactive or inconclusive.

SMILES	HttQ103 aggreg	HTT ATP protect	JMJD2E inh	GoLoco inh red	VDR inh	FBPA coupling cs
O=c1cc2oc3cc(O)c(O)cc3c(-c3ccccc3[N+](=O)[O-])c-2cc1O	x	x	x	x	-7%	-20
CC(O)Cn1c(N2CCCC2)nc2c1c(=O)[nH]c(=O)n2C (centres undefined)	x	x	x	x	-5%	0
COC(OC)C1(CCc2ccccc2)NC(=O)NC1=O (centres undefined)	x	x	x	x	5%	x
CCOC(=O)c1ccccc1NS(=O)(=O)c1ccc(OCC)cc1	11µM*	-44%[10 µM]	u	1%	9%	-2
COc1cc(C(Nc2ccc3c(c2)OCO3)C(=O)NC2CCCCC2)cc(OC)c1OC (centres undefined)	-16%	-16%	28µM*	0%	-14%	-21
Cc1cc(Oc2nc3ccccn3c(=O)c2/C=C(\C#N)C(=O)NC2CCS(=O)(=O)C2)ccc1Cl (centres undefined)	x	x	x	x	32µM*	1
O=C(O)c1cccc(CN2C(=O)c3ccccc3C2=O)c1	x	x	x	x	-15%	14
CCC(CC)c1nn2c(=O)cc(COc3ccc(NC(=O)c4ccc(C)cc4)cc3)nc2s1	x	x	x	x	-26%	x
NC(CS)C(=O)O (centres undefined)	26%	-3%	x	4%	45µM*	x
[O-]/C(=C(\C(=S)Nc1cccc2ccccc12)[n+]1ccccc1)c1ccc(OC(F)F)cc1	0%	-12%[10 µM]	u	16%	-19%	-41*
O=C(c1ccc(S(=O)(=O)Nc2ccc(F)cc2)cc1)N1CCN(c2ccccn2)CC1	14µM*	-39%	-9%	0%	14%	1
CC1(C)Cc2c(ccc3ccccc23)C(=O)N1	11µM*	29%	u	-1%	-7%	0
O=C(O)C(S)[C@@H](S)C(=O)O (some centres undefined)	x	u	u	2%	4µM*	0
CN(C)c1nc(C(=O)O)nc(N2CCOCC2)n1	6%[9.22 µM]	4%[10 µM]	-14%	-3%	7%	8
Cc1noc(C)c1-c1nc(Nc2ccc(F)cc2)c2ccccc2n1	x	-74%	x	10µM*	-25%	4
CC(C)CCSc1nc(N)c(C#N)cc1C#N	22µM*	-28%[10 µM]	u	14%	24%	-2
COc1cccc(OCc2cc(C(=O)NCc3cnc4ccccn34)no2)c1	x	x	x	x	-14%	x
O=C(CCl)N(c1ccccc1)c1ccccc1	10µM*	-187%	-6%	5%	u	-1
Cc1cc(Cl)ccc1OCCCC(=O)N/N=C/c1cccc([N+](=O)[O-])c1	17%	-2%[10 µM]	4%	-6%	-8%	-36*
COc1ccc2[nH]c(S(=O)Cc3ncc(C)c(OC)c3C)nc2n1 (centres undefined)	4%	u	x	x	45µM*	x
CC/C=C/C#N	x	-7%	x	-6%	x	x
CCOc1ccc(N2CC(C(=O)NCCc3ccc(F)cc3)CC2=O)cc1 (centres undefined)	x	x	x	x	-4%	1
Cc1ccc(C(=O)Nc2nc(-c3ccccn3)cs2)cc1S(=O)(=O)N1CCOCC1	x	x	x	x	79µM*	x
CCc1cccc(CC)c1NC(=S)NCCc1c(C)[nH]c2ccc(C)cc12	6.3µM*	x	-1%	4%	-9%	2
C=CC1=C2C=C(C3CC3)N(CC3CC3)C=C2C(=O)C(C)(OC(=O)c2ccco2)C1=O (centres undefined)	x	-12%[10 µM]	-20%[11.4 µM]	-10%[14.2 µM]	-13%	-31*
SMILES	HttQ103 aggreg	HTT ATP protect	JMJD2E inh	GoLoco inh red	VDR inh	FBPA coupling cs
C=C1C(=O)OC2C=C(C)CCC=C(C)CCC12 (centres undefined)	x	x	x	x	40µM*	6
O=C1/C(=C/c2ccc(O)cc2)COc2ccccc21	x	x	x	x	u	3
Cn1c(=O)n(Cc2ccccc2)c2ccccc21	7%	10%	4%	6%	7%	4
Cc1noc(C)c1C(=O)OCC(=O)Nc1c(F)cccc1F	15%	-5%	-4%	6%	50µM*	2
CCOc1ccccc1CNC(=O)CSc1n[nH]c(-c2ccccc2Cl)n1	x	x	x	x	9%	x
Cc1ccc(N2C(=O)/C(=C\c3ccco3)SC2=S)cc1	2%	-12%	-3%	180%	-26%	-9
O=C(c1ccco1)N1CCN(C(=O)C2CC(=O)N(c3ccc(Cl)cc3)C2)CC1 (centres undefined)	x	x	x	x	-5%	0
CNC[C@H](O)c1ccc(O)c(O)c1	5%	-59%	16µM*	11%	32µM*!	-34*
Cc1nc2nc(SCC(=O)NCc3ccccc3)nn2c(C)c1Cc1ccccc1Cl	x	x	x	x	-9%	x
C=CCNc1nc(-c2cc3ccccc3o2)cs1	-6%	-13%[10 µM]	u	6%	-5%	-2
O=C(c1cccc2c1-c1ccccc1/C2=N/O)N1CCCCC1	11µM*	6%	8%	-4%	16%	10
O=C(N/N=C/c1c(O)ccc2ccccc12)c1[nH]ncc1Br	1.1µM*	-83%[10 µM]	32µM*	11%	6%	-6
CCCS(=O)(=O)c1nc(S(=O)(=O)c2ccc(C)cc2)c(NCc2ccccc2)s1	x	x	x	x	4%	x
O=C(Cc1n[nH]c(=O)[nH]c1=O)N/N=C/c1ccccc1O	7%	-8%	14µM*	2%	-4%	3
COc1ccc(NC(=O)Cc2ccc(NC(=O)N3CCCCc4ccccc43)cc2)c(OC)c1	x	x	x	x	1%	x
O=Cc1s/c(=N\S(=O)(=O)c2ccccc2)n(CCCCl)c1Cl	5µM*	-178%	3%	12%	22µM*	-1
CCOc1ccc(/C=N/NC(=O)c2[nH]ncc2Br)c(O)c1	x	x	u	8%	9%	-6
OCC[C@H]1NCc2cc(CO)cc(-c3ccccc3)c21	x	x	x	x	-10%	x
